Counter-ions that a name gives are not always drawn.
The molecules below were run on Saccharomyces cerevisiae BY4741 SeMeCo community (assay: z-score of subpopulation abundance vs DMSO median, subpopulation auxotrophic for UM; higher = larger share of this subpopulation than in DMSO controls). Conditions: 10 µM; 24 h; SM minimal medium; subpopulation (auxotrophy): UM.
In short: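 Automated confocal microscopy of paraformaldehyde-fixed cells was used to follow a Saccharomyces cerevisiae BY4741 community carrying four plasmids, each restoring one auxotrophy and encoding a distinct fluorescent protein. The community was pre-grown overnight to OD600 1.0, diluted to 0.3, and added at 70 µl to 384-well plates acoustically predosed with library drugs (10 µM final) for 24 h of growth in minimal SM medium. Single-auxotroph fluorescent strains set thresholds and autofluorescence correction, and each subpopulation's abundance was scored as a z-score against the vehicle-well median.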

| SMILES | z-score of subpopulation abundance |
| --- | --- |
| CCCCCOc1ccc(-c2ccc(-c3ccc(C(=O)N[C@H]4C[C@@H](O)[C@@H](O)NC(=O)[C@@H]5[C@@H](O)[C@@H](C)CN5C(=O)[C@H]([C@@H](C)O)NC(=O)[C@H]([C@H](O)[C@@H](O)c5ccc(O)cc5)NC(=O)[C@@H]5C[C@@H](O)CN5C(=O)[C@H]([C@@H](C)O)NC4=O)cc3)cc2)cc1 | 1.54 |
| Cc1ccnc(NS(=O)(=O)c2ccc(N)cc2)n1 [Sulfamerazine] | 0.45 |
| O=C(O)c1cc(-c2ccc(F)cc2F)ccc1O [Diflunisal] | -3.18 |
| C[C@@H]1[C@H](O)[C@@H](C)/C=C/C=C/C=C/C=C/C=C/C=C/C=C/[C@H](O[C@@H]2O[C@H](C)[C@@H](O)[C@H](N)[C@@H]2O)C[C@@H]2O[C@](O)(C[C@@H](O)C[C@@H](O)[C@H](O)CC[C@@H](O)C[C@@H](O)CC(=O)O[C@H]1C)C[C@H](O)[C@H]2C(=O)O [Amphotericin B] | 29.4 |
| COC1C(O)CC(=O)OC(C)CC=CC=CC(OC2CCC(N(C)C)C(C)O2)C(C)CC(CC=O)C1OC1OC(C)C(OC2CC(C)(O)C(O)C(C)O2)C(N(C)C)C1O (centres undefined) [Spiramycin] | 0.4 |
| C[C@@H]1C/C=C/C=C/C=C/C=C/[C@H](O[C@@H]2O[C@H](C)[C@@H](O)[C@H](N)[C@@H]2O)C[C@@H]2O[C@](O)(C[C@@H](O)C[C@H]3O[C@@H]3/C=C/C(=O)O1)C[C@H](O)[C@H]2C(=O)O [Natamycin] | 9.97 |
| COCCCN1CCC(NC(=O)c2cc(Cl)c(N)c3c2OCC3)CC1 [Prucalopride] | 0.57 |
| CCCSc1ccc2[nH]c(NC(=O)OC)nc2c1 [Albendazole] | 0.26 |
| CN(C)CCN1C(=O)c2cccc3cc(N)cc(c23)C1=O [Amonafide] | -0.24 |
| COc1ccnc(C[S+]([O-])c2nc3cc(OC(F)F)ccc3[nH]2)c1OC (centres undefined) [Pantoprazole sodium] | 0.55 |
| CCOC(=O)C1=C(COCCN)NC(C)=C(C(=O)OC)C1c1ccccc1Cl (centres undefined) [Amlodipine Besylate] | -8.17 |
| CC(C)(C)C(=O)C(Oc1ccc(Cl)cc1)n1ccnc1 (centres undefined) [Climbazole] | 24.4 |
| COc1cc(N)c(Cl)cc1C(=O)NC1CCN(CCCOc2ccc(F)cc2)CC1OC (centres undefined) [Cisapride] | -0.35 |
| COc1ccc2[nH]c([S+]([O-])Cc3ncc(C)c(OC)c3C)nc2c1 (centres undefined) [Omeprazole] | -0.94 |
| O=C1CCc2cc(OCCCCc3nnnn3C3CCCCC3)ccc2N1 [Cilostazol] | -0.9 |
| O=c1ccn(C2CC(O)C(CO)O2)c(=O)[nH]1 (centres undefined) [2-deoxyuridine] | -0.82 |
| NC12CC3CC(CC(C3)C1)C2 [Amantadine HCl] | -0.27 |

| SMILES | z-score of subpopulation abundance |
| --- | --- |
| CO/N=C(\C(=O)N[C@@H]1C(=O)N2C(C(=O)OCOC(=O)C(C)(C)C)=C(/C=C\c3scnc3C)CS[C@H]12)c1csc(N)n1 [Cefditoren Pivoxil] | -0.06 |
| O=C1c2cccc3c2[C@H](CCC3)CN1[C@@H]1CN2CCC1CC2 [Palonosetron HCl] | 0.37 |
| CCCOc1ccc2[nH]c(NC(=O)OC)nc2c1 [Oxibendazole] | 1.39 |
| C[C@]12CC[C@@H]3c4ccc(O)cc4CC[C@H]3[C@@H]1CC[C@@H]2OC(=O)CCC1CCCC1 [Estradiol Cypionate] | 0.45 |
| COc1ccc2c(c1)c(CC(=O)O)c(C)n2C(=O)c1ccc(Cl)cc1 [Indomethacin] | 1.08 |
| O=C(O)Cc1ccccc1Nc1c(Cl)cccc1Cl [Diclofenac Diethylamine] | -1.81 |
| C[C@@H](O)[C@H]1C(=O)N2C(C(=O)OCOC(=O)C(C)(C)C)=C(SC3CN(C4=NCCS4)C3)[C@H](C)[C@H]12 [Tebipenem Pivoxil] | -0.27 |
| COC(=O)C1=C(C)NC(C)=C(C(=O)OCC(C)C)C1c1ccccc1[N+](=O)[O-] (centres undefined) [Nisoldipine] | 0.03 |
| CN1C2CCCC1CC(NC(=O)c1nn(C)c3ccccc13)C2 (centres undefined) [Granisetron] | 0.55 |
| CN(C)C[C@@H]1CCn2cc(c3ccccc32)C2=C(C(=O)NC2=O)c2cn(c3ccccc23)CCO1 | -0.29 |
| Cc1ccc(-c2ncc(Cl)cc2-c2ccc(S(C)(=O)=O)cc2)cn1 [Etoricoxib] | 0.52 |
| Cc1ccc(Sc2ccccc2N2CCNCC2)c(C)c1 | -0.97 |
| CN(C)CCCN1c2ccccc2Sc2ccccc21 [Promazine hydrochloride] | -0.02 |
| CN(C)CCn1nnnc1SCC1=C(C(=O)O)N2C(=O)[C@@H](NC(=O)Cc3csc(N)n3)[C@H]2SC1 [Cefotiam hydrochloride] | 1.04 |
| Cc1ncc([N+](=O)[O-])n1CCOC(=O)c1ccccc1 [Metronidazole Benzoate] | -0.26 |
| O=C1C(CC[S+]([O-])c2ccccc2)C(=O)N(c2ccccc2)N1c1ccccc1 (racemic) [(+/-)-Sulfinpyrazone] | 0.41 |
| COc1ccccc1OCC(O)CN1CCN(CC(=O)Nc2c(C)cccc2C)CC1 (centres undefined) [Ranolazine 2HCl] | -0.16 |

Reference: the supplement of paper PMC8975748
